Laboratory results as given in PubChem BioAssay (NCATS).
“And” between values parts separate entries of the source, which are not always exact repeats. Equal entries are not always repeated. Inconclusive results are not listed. The source made the active and inactive calls. Unless noted, the call rests on the fitted dose curve; in most records, active means well fitted curve in the direction sought with a large enough effect; inconclusive means small, poorly fitted or top-dose-only effect, or another doubt; inactive means no such curve, though single readings can be large; an effect the other way counts as inactive or inconclusive.

Assays:
[1] = qHTS assay for small molecule activators of the nuclear factor-kappa B (NF-kB) signaling pathway (AID 651749; active means well fitted activation curve with a large enough effect in the signal ratio; the % refers to the signal ratio; further: % of control where 0% means no effect); settings: NF-kB-bla ME-180 cells, beta-lactamase FRET ratio, 16 h; stronger effect = higher value
In short: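 FRET-based beta-lactamase detection in ME-180 cells reports NF-kB response-element-driven transcription following overnight (16 hr) compound treatment.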

[2] = qHTS assay for environmental chemicals that activate the Aryl hydrocarbon Receptor (AhR) signaling pathway (AID 651777); settings: 1A2-DRE human hepatoma cells, luciferase, 24 h; activation: stronger effect = higher value; further: nearly all actives have a fitted effect of over 15% in size; further: potency means the concentration at half of the fitted maximal effect; on activation: % of control where 0% means no effect
In short: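 Concentration–response screening used 1,200 1A2-DRE cells per well, 24 hr compound exposure (37 C, 5% CO2), and One-Glo luminescence as the AhR-driven CYP1A2 reporter signal.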

[3] = biological target: Peroxisome proliferator-activated receptor alpha (Homo sapiens) (UniProt Q07869); assay: qHTS assay for small molecule agonists of the peroxisome proliferator-activated receptor alpha (PPARalpha) signaling pathway (AID 651778); settings: PathHunter PPARalpha complementation, chemiluminescence, 6 h; max response: stronger effect = higher value; further: % of control where 0% means no effect
In short: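 Chemiluminescence from complemented enzyme reported PPARalpha activation in cells after 6 hr of compound treatment at 37 C. The detection reagent was incubated for 60 min at room temperature, and compounds were scored as agonists.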

[4] = qHTS assay for small molecule agonists of the antioxidant response element (ARE) signaling pathway measured by Nrf2-dependant transcriptional activity - cell viability counter screen (AID 720653; active means well fitted curve in the direction sought with a large enough effect in the repeat runs; an effect the other way counts as inactive or inconclusive; further: on the % scale 0 is the no-effect control and ±100 the full control effect); settings: ARE-bla HepG2 viability, CellTiter-Glo ATP luminescence, 16 h; max response: stronger effect = lower value
In short: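 Cytotoxicity counter screen: intracellular ATP quantified by CellTiter-Glo luminescence in the same ARE-bla HepG2 plates, after 16 h compound exposure and a 2 h beta-lactamase substrate step.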

[5] = qHTS Assay for Identifying Gametocytocidal Compounds (AID 743244);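 further: on the % scale 0 is the no-effect control and ±100 the full control effect; actives lower the fluorescent signal which means gametocytes are killed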; settings: P. falciparum 3D7 stage III-V gametocytes, alamarBlue, 72 h; max response: stronger effect = lower value
In short: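 Compounds are pinned into medium, gametocytes (stage III–V, 3D7, 20,000 cells/well) added, and plates held 72 h at 37 °C in 5% CO2. AlamarBlue follows for 24 h before fluorescence reading.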

[6] = qHTS assay for small molecule disruptors of the mitochondrial membrane potential - 1 hr assay (AID 651754; calls by dose curve; further: nearly all actives have a fitted effect of over 35% in size; further: potency means the concentration at half of the fitted maximal effect); settings: series mostly up to 92.2 µM
In short: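 Read-out: dye fluorescence at 490 nm ex/535 nm em (monomers) and 540 nm ex/590 nm em (aggregates) in HepG2 cells. Compound exposure 1 hr at 37C, followed by 30 min dye loading.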

[7] = biological target: Tumor necrosis factor (Homo sapiens) (UniProt P01375); assay: qHTS assay to identify small molecules that stimulate Tumor Necrosis Factor-alpha (TNF-alpha) secretion (AID 651757; active means well fitted curve in the direction sought with a large enough effect in the signal ratio; the % refers to the signal ratio; further: 0% is about no effect); settings: Human cells, HTRF 665/615 ratio; series mostly up to 92.2 µM
In short: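 THP-1 cells, 3000/well; compound 17 hrs, 37 C; add cryptate/XL665 anti-TNF-alpha antibody pair; 3 hr RT; TR-FRET (HTRF) read of secreted TNF-alpha. Quantitative HTS format.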

[8] = qHTS assay to identify small molecules that stimulate interleukin-8 (IL-8) secretion (AID 651758; active means well fitted activation curve with a large enough effect in the signal ratio; the % refers to the signal ratio; further: 0% is about no effect); settings: HTRF ratio (665/615); series mostly up to 92.2 µM
In short: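 Secreted IL-8 measured homogeneously by TR-FRET (two labelled anti-IL-8 antibodies, 1-3 h at room temperature) after a 16 h, 37 C compound treatment of THP-1 cells at 2000 cells/well.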

[9] = qHTS assay for small molecule antagonists of the retinoid-related orphan receptor gamma (ROR-gamma) signaling pathway - cell viability counter screen (AID 720652; active means well fitted curve in the direction sought with a large enough effect in the repeat runs; an effect the other way counts as inactive or inconclusive;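 further: CHO reporter cells with doxycycline-induced ROR-gamma expression; compound exposure lasted 16 hr before ATP read; on the % scale 0 is the no-effect control and ±100 the full control effect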); settings: RORgamma reporter cell line viability counter screen; series mostly up to 92.2 µM
In short: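 CHO RORE-LUC/TET-ROR line, 1,000 cells/well, 37 C 5% CO2 5 hr; cpd or DMSO + doxycycline induction, 16 hr. CellTiter-Glo, 30 min RT, luminescence = ATP content.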

[10] = qHTS assay for small molecule agonists of the antioxidant response element (ARE) signaling pathway measured by Nrf2-dependant transcriptional activity (AID 720636; active means well fitted curve in the direction sought with a large enough effect in the repeat runs; an effect the other way counts as inactive or inconclusive;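 further: HepG2 cells with an ARE-driven luciferase reporter; % of control where 0% means no effect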); settings: ARE-luc HepG2, Nrf2 luciferase reporter, 16 h; series mostly up to 92.4 µM
In short: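 Attachment 6 hr at 37 C, then compound versus DMSO vehicle for 16 hr in ARE-luc HepG2 cells (1% dialyzed FBS); luminescence recorded 30 min after ONE-Glo addition at room temperature.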

[11] = biological target: Nuclear receptor ROR-gamma (Homo sapiens) (UniProt P51449); assay: qHTS assay for small molecule antagonists of the retinoid-related orphan receptor gamma (ROR-gamma) signaling pathway (AID 651802); settings: ROR-gamma antagonist cell reporter assay; series mostly up to 92.2 µM;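 further: CHO cells with doxycycline-induced ROR-gamma expression; luciferase reporter luminescence driven by ROR response element; on the % scale 0 is the no-effect control and ±100 the full control effect; nearly all actives have a fitted effect of over 60% in size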
In short: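 Luciferase read-out: ONE-Glo luminescence after 30 min at room temperature, following 16hr doxycycline induction at 37C, 5% CO2 of CHO cells with TET-inducible ROR and RORE-LUC reporter; decreased luminescence = reduced reporter activity.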

[12] = biological target: Arylsulfatase A (Homo sapiens) (UniProt P15289); assay: qHTS screen for enhancers of Arylsulfatase A (ASA1): LOPAC Validation Assay (AID 720538); settings: ASA enzyme activity, LOPAC qHTS enhancer assay; series mostly up to 57.5 µM; further: 0% is about no effect
In short: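 Cell-based enhancement test: residual ASA activity in SV40-transformed I179S patient fibroblasts is measured by pNCS turnover (0.5mM final, 14h, room temperature) following 48h compound incubation; higher fluorescence indicates activation.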

[13] = qHTS for compounds that reverse cellular toxicity of Amyloid beta (A-beta) peptide in yeast: LOPAC Validation Assay (AID 720559); settings: yeast expressing A-beta; series mostly up to 46.1 µM;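 further: plate controls were DMSO for no effect and equimolar ferric chloride plus clioquinol rescue for full effect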
In short: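 Here, A-beta-toxic yeast grow with test compounds at 30 C for 48 hr before optical density at 600 nm is recorded; data are normalized against DMSO and the FeCl3-clioquinol control.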

[14] = qHTS for Activators of Parkin Expression: LOPAC Validation Assay (NLuc Reporter) (AID 720572); settings: Parkin promoter NanoLuc reporter cells, luminescence, percent of positive control, DMSO as zero; series mostly up to 46.1 µM
In short: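 Compound effects on Parkin promoter activity were measured as NanoLuc luminescence after 24 h at 37 C. The neuronal reporter line also carried FLuc, which was read first. LOPAC compounds were tested at 7 concentrations, with normalization to DMSO (0%) and positive control (100%).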

[15] = biological target: T1, Hexokinase-4 (Homo sapiens) + Glucokinase regulatory protein (Homo sapiens) (UniProt P35557+Q14397); assay: qHTS assay for inhibitors of recombinant human GCK-GKRP interaction: Diaphorase-coupled assay (AID 743205); settings: G6PDH/diaphorase resorufin fluorescence; series mostly up to 57.5 µM
In short: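 Signal derives from resorufin generated by diaphorase, linked to GCK turnover of glucose (5 mM) and ATP (0.4 mM). Enzyme complex was added after a 20-minute compound preincubation and monitored for 30 minutes.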

[16] = biological target: T1, Hexokinase-4 (Homo sapiens) + Glucokinase regulatory protein (Homo sapiens); assay: qHTS assay for inhibitors of recombinant human GCK-GKRP interaction: ADP-Glo assay (AID 743206); settings: ADP-Glo luminescence, 60 min, 0% = vehicle-only wells with enzyme present; series mostly up to 76.9 µM;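 further: plate controls were DMSO plus enzyme for no effect and no enzyme for full effect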
In short: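 Pin-transferred compounds meet a 15 nM GST-GCK/15 nM FLAG-GKRP/2 uM S6P mix (dispense concentrations). ATP is then added to 0.4 mM final with 5 mM glucose, and the reaction runs 60 min at room temperature. ADP is quantified luminescently.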

[17] = biological target: T1, Hexokinase-4 (Homo sapiens) + Glucokinase regulatory protein (Homo sapiens); assay: qHTS assay for inhibitors of recombinant human GCK-GKRP interaction: HTRF assay (AID 743207); settings: recombinant GCK-GKRP HTRF binding, 60 min; series mostly up to 57.5 µM;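 further: 0% = DMSO with GCK present and -100% = DMSO wells lacking GCK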
In short: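 Titration screening format: recombinant GST-GCK and FLAG-GKRP at 5 nM, S6P at 2 uM, labelled anti-tag antibodies, 60 min at RT, dual-wavelength HTRF readout.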

Chain of Peroxisome proliferator-activated receptor alpha (Homo sapiens) (Q07869 whole entry, looked up): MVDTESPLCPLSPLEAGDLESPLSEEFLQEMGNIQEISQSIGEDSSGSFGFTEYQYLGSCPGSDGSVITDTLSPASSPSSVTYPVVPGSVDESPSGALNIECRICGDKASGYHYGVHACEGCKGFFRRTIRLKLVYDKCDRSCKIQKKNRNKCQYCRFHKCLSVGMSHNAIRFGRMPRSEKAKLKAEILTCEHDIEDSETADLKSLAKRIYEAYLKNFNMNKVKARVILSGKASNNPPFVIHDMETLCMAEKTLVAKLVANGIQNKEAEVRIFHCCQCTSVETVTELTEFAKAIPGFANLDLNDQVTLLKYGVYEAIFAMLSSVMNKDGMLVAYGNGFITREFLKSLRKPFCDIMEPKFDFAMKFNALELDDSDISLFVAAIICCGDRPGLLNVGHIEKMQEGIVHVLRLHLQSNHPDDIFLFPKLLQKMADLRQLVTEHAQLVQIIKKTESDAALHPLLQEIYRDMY
Chain of Nuclear receptor ROR-gamma (Homo sapiens) (P51449 whole entry, looked up): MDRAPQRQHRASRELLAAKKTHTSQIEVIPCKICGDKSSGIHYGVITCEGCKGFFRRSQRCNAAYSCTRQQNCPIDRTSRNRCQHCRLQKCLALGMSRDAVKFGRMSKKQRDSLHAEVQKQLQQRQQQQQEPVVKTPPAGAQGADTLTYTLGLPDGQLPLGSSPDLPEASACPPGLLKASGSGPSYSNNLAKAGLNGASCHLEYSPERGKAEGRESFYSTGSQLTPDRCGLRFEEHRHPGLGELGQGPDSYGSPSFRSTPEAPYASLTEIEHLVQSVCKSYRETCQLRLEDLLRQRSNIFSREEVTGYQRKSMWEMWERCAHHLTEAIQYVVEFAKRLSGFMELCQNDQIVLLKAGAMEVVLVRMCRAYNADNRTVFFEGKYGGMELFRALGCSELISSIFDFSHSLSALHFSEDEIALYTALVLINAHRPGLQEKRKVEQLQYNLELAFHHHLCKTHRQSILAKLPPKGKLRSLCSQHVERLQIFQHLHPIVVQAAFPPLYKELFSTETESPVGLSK
Chain of Tumor necrosis factor (Homo sapiens) (P01375 whole entry, looked up): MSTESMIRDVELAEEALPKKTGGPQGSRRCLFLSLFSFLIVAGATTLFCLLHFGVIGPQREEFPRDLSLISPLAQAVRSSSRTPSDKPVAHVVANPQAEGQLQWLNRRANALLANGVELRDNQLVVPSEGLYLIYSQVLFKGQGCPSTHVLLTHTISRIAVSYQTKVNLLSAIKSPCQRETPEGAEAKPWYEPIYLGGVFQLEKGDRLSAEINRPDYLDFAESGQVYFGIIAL
T1 sequence (P35557 whole entry, looked up): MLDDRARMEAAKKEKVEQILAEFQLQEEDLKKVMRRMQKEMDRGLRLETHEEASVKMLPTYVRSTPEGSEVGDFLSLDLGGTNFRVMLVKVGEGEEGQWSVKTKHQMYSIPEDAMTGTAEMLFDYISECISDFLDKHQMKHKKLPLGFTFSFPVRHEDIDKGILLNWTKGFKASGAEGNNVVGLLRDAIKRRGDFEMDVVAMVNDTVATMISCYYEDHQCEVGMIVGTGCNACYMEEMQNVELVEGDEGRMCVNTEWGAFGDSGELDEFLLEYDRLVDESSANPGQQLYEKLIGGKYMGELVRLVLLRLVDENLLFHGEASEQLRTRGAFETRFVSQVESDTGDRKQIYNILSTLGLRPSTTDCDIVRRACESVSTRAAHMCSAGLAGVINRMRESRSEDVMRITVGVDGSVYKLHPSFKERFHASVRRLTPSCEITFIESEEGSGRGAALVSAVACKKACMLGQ
T1 sequence (Q14397 whole entry, looked up): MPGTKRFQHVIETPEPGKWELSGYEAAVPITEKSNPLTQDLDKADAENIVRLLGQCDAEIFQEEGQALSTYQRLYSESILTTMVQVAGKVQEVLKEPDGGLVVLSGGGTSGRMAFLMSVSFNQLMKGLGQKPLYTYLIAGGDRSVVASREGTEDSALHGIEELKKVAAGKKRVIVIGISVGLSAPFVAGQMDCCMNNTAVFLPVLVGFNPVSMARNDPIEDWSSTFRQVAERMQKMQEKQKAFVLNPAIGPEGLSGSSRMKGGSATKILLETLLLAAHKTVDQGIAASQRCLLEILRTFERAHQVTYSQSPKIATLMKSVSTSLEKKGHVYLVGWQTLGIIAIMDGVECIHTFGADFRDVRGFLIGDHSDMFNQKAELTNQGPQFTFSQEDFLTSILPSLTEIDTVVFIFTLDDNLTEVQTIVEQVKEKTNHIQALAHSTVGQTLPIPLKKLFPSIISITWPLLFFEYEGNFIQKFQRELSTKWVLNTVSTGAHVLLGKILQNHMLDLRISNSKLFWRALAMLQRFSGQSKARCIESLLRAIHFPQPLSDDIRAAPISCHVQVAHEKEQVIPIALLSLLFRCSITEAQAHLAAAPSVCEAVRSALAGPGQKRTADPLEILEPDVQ
Chain of Arylsulfatase A (Homo sapiens) (P15289 whole entry, looked up): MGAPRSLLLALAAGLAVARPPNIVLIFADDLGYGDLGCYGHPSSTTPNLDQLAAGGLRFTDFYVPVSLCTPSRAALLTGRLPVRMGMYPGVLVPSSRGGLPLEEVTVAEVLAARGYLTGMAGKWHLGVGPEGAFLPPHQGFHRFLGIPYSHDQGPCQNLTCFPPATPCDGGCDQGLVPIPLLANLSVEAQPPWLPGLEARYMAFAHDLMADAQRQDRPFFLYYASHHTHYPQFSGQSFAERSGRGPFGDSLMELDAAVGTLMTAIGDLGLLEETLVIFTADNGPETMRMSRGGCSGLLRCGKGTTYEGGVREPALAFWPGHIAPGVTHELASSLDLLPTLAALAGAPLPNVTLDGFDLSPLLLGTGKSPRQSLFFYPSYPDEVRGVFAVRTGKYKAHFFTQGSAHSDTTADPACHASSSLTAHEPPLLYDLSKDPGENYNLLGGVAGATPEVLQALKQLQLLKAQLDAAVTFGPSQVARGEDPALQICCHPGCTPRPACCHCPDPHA

CC(C)Oc1cccc(NC(=O)c2ccccc2C(F)(F)F)c1
inactive: activation [1] 1.81% | activation [2] 11.8% | max response [3] 3.69% | max response [4] -3.23% | max response [5] 15.7%

CC(C)(c1ccc(O)cc1)c1ccc(O)cc1
active: Potency [6] 26.6 µM and 13.3 µM

O=C(O)c1cc(Oc2ccc(C(F)(F)F)cc2Cl)ccc1[N+](=O)[O-]
inactive: activation [1] -1.27% | activation [2] 2.44% | max response [3] -3.73% | max response [4] -5.54% | max response [5] -10.7%

O=C(O)COc1ccccc1
inactive: activation [1] -0.0582% | outcome [7] | outcome [8] | activation [2] 0.99% | max response [3] -1.23% | Potency [9] | max response [4] -7.55% | max response [5] -2.31%

C=CC(=O)NCNC(=O)C=C
inactive: activation [1] -0.065% and -1.61% | outcome [7] | outcome [8] | activation [2] 1.7% and 2.02% | max response [3] -3.68% and -5.17% | Potency [10] | Potency [9] | max response [4] 1.98% and -12.5% | max response [5] 11%

Nc1ccc(Cl)cc1
inactive: Potency [6] | outcome [7] | activation [2] 0.816% | max response [3] 8.91% | Potency [11] | Potency [9] | max response [4] -5.98% | max response [5] 4.15%

O=[N+]([O-])c1c2ccccc2cc2ccccc12
active: Potency [6] 11.9 µM
inactive: outcome [7] | activation [2] 10% | max response [3] 5.89% | Potency [11] | Potency [9] | max response [4] -1.85% | max response [5] -7.57%

CC(C)(C)C(O)C(Oc1ccc(Cl)cc1)n1cncn1 (stereo not drawn)
inactive: activation [1] -0.211% | activation [2] 5.62% | max response [3] -0.528% | max response [4] -9.81% | max response [5] 12.8%

Clc1cnc(Oc2ccc(Oc3ncc(Cl)cc3Cl)cc2)c(Cl)c1
inactive: activation [1] 0.531% | activation [2] 0.838% | max response [3] 2.8% | outcome [12] | outcome [13] | outcome [14] | max response [4] -6.15% | outcome [15] | outcome [16] | outcome [17] | max response [5] 17.9%

Cc1cc(O)ccc1Cl
inactive: activation [1] -0.28% | Potency [6] | outcome [7] | activation [2] -0.735% | max response [3] -2.23% | Potency [9] | max response [4] 3.07% | max response [5] 25.2%

Nc1ccc(Cl)cc1N
active: Potency [6] 8.41 µM | Potency [2] 50.1 µM and 39.8 µM
inactive: activation [1] 0.983% and -0.776% | max response [3] -5.6% and -0.828% | Potency [11] | Potency [9] | max response [4] -19.8% | max response [5] -15.5%

COc1nn(CSP(=S)(OC)OC)c(=O)s1
inactive: activation [1] -0.901% | activation [2] -1.09% | max response [3] -1.93% | max response [4] -11.6% | max response [5] 14.2%

COC(C)(C)CCCC(C)C/C=C/C(C)=C/C(=O)OC(C)C (stereo not drawn)
inactive: activation [1] -3.22% and 0.402% | Potency [6] | outcome [7] | activation [2] 4.38% and 10.5% | max response [3] 3.83% and 3.99% | Potency [11] | max response [4] -7.11% and 1.67% | max response [5] -9.95%

CCOP(=O)(NC(C)C)Oc1ccc(SC)c(C)c1 (stereo not drawn)
inactive: activation [1] -0.0757% and -0.702% | outcome [7] | outcome [8] | activation [2] 4% and 2.89% | max response [3] 2.22% and -0.0211% | Potency [11] | Potency [9] | max response [4] -14.8% and -8.95% | max response [5] 14.8%

Nc1ccc(Sc2ccc(N)cc2)cc1
inactive: Potency [6] | activation [2] 6.89% and 6.82% | max response [3] -3.47% and -0.953% | Potency [11] | Potency [9] | max response [4] 10% and -10.9%

CCCCOC(=O)c1ccccc1C(=O)OCc1ccccc1
inactive: activation [1] -1.25% and 0.0084% | outcome [7] | outcome [8] | activation [2] 12.8% and 3.39% | max response [3] -3.94% and -0.0123% | Potency [11] | Potency [9] | max response [4] -1.29% and -2.62% | max response [5] 13.2%
